# The whole screen tested about 420,000 compounds, of which about 50,000 (12%) were called active. Roughly 26% stayed inconclusive and do not appear here. The sample holds actives, similar compounds and a random draw of the others, so the mix is not that of the screen. A number with no mark means an inactive call. The call rests on the fitted dose curve; in most records, active means well fitted inhibition curve with a large enough effect; inconclusive means small, poorly fitted or top-dose-only effect; inactive means flat fitted curve, though single readings scatter.
# Test: qHTS for Inhibitors of human tyrosyl-DNA phosphodiesterase 1 (TDP1): qHTS in cells in presence of CPT; further: nearly all actives have a fitted effect of over 55% in size
# Details: chicken DT40 Tdp1-/-;hTDP1 cells + 20 nM CPT, ATP luminescence, 48 h; series mostly up to 46.2 µM; activity change, negative = growth inhibition: at the top concentration
# Outline: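 Chicken DT40 Tdp1-/- cells complemented with human TDP1, 400 cells/well, exposed to compounds plus 20 nM camptothecin for at least 48 h at 37 C; viability read as ATP content by CellTiter-Glo luminescence.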
# On the % scale 0 is the no-effect control and ±100 the full control effect; potency means the concentration at half of the fitted maximal effect.
SMILES,Potency,"activity change, negative = growth inhibition"
O=C(Nn1cnc2ccccc2c1=O)c1ccccc1,–,8.35%
N#C/C(=C\c1ccccc1F)c1nc2ccccc2c(=O)[nH]1,–,-10.3%
CCN1CCN(c2nc(Nc3cccc(F)c3)nc(N)c2[N+](=O)[O-])CC1,–,-19.7%
Cc1nn(-c2ccccn2)c2c1C(c1ccncc1)C1=C(CC(C)(C)CC1=O)N2 (stereo not given),29.1 µM (active),–
CCOc1ccc(NC(=O)c2cn(C3CCCCC3)c(=O)c3c2c2ccccc2n3C)cc1,–,-28%
Cc1ccccc1CN1C(=O)CSCC1(C)C(=O)Nc1c(C)cccc1C (stereo not given),–,-1.64%
CC1=CC(C)(C)NC(=S)N1NC(=O)c1ccccc1Cl,–,7.93%
O=C(Oc1ccc(Br)cc1)c1cccnc1,–,22.8%
C=C1CCN([C@@H](Cc2ccccc2)C(=O)N2CCOCC2)S(=O)(=O)c2ccccc21,–,2.59%
Clc1cc(-c2ccc(/C=N/n3cnnc3)o2)ccc1Br,–,36%
Cn1cc(C(=O)NCc2ccccc2F)cn1,–,-0.179%
COc1ccc(/C=C/c2noc(-c3ccccc3OC(C)=O)n2)cc1,–,0.465%
O=C(COc1ccc(S(=O)(=O)NCc2ccccc2)cc1)N1CCOCC1,–,0.118%
COc1ccc(-n2c(SCC(=O)Nc3ccc(Cl)c(C)c3)nc3n[nH]c(C)c3c2=N)cc1,13 µM (active),–
NNC(=O)c1oc2nc(-c3ccccc3)cc(-c3ccco3)c2c1N,–,-7.63%
COc1cc(CNCCSc2nnnn2C)ccc1OCc1ccc(Cl)cc1Cl,16.4 µM (active),–
CN(c1ccccc1)S(=O)(=O)c1ccc(C(=O)NCCc2ccccc2)cc1,–,-22%
CCCCCCCC(=O)OC(CN1CCCCCC1)CN1CCCC1=O (stereo not given),–,16%
Cc1ccc(CNC(=O)c2c(-c3ccccc3)noc2C)cc1,–,8.05%
COc1ccc(Cl)cc1S(=O)(=O)N1CCN(CC(=O)C(C)(C)C)CC1,–,-24.2%
COc1ccc(/C=N/Nc2nc3ccccc3o2)cc1OC,–,2.57%
CC(=O)c1cccc(-c2ccc(CN3C(CC(C)C)C(=O)N(Cc4cn(CC5CCCCC5)nn4)CCS3(=O)=O)cc2)c1 (stereo not given),20.6 µM (active),–

SMILES,Potency,"activity change, negative = growth inhibition"
O=C(Cc1ccc(Cl)cc1)Nc1ccc2nn(-c3ccc(Cl)cc3)nc2c1,–,-7.92%
COc1ccc(S(=O)(=O)Nc2ccc(O)c(Sc3nc4ccccc4s3)c2)cc1,–,-15.5%
CNS(=O)(=O)c1ccc(NC(=O)Nc2ccc3c(c2)OCO3)cc1,–,-8.43%
Cc1ccc2nc(-c3ccc(O)cc3)c(Nc3ccc4c(c3)OCO4)n2c1,23.1 µM (active),–
CC(C)(C)OC(=O)CNC(=O)c1[nH]cnc1C(=O)N[C@@H](CCCCN)C(=O)OC(C)(C)C,–,-1.96%
Cc1cc(C(=O)N/N=C/c2ccc(N3CCOCC3)cc2)c(C)o1,–,-6.34%
COCCNc1cc(NCCOC)c([N+](=O)[O-])cc1[N+](=O)[O-],–,11.4%
Cc1cc(C(=O)COC(=O)C2CC2)c(C)n1-c1ccc(F)cc1,–,-3.09%
O=S(=O)(c1ccccc1)c1nc(-c2ccccc2)oc1NCCCN1CCOCC1,–,0.659%
CC(Sc1nc2cc(Cl)ccc2s1)C(=O)Nc1ccc2c(c1)OCO2 (stereo not given),–,5.21%
CC(=O)c1cccc(NC(=S)N2CCCC2)c1,–,48.5%
CCCCN(C(=O)CSCC(=O)Nc1ccc(OC)cc1)c1c(N)n(CCC)c(=O)[nH]c1=O,–,2.83%
O=C(CCCn1c(SCC(=O)c2ccccc2)nc2ccccc2c1=O)NCC1CCCO1 (stereo not given),16.4 µM (active),–
COc1ccc(Cl)cc1NC(=O)NCC1CCN(Cc2ccccc2F)CC1,–,-29.9%
Cc1c(NC(=O)C(C)OC(=O)c2c3c(nc4ccccc24)CCC(C)C3)c(=O)n(-c2ccccc2)n1C (stereo not given),13 µM (active),–
COc1ccc(CC(=O)Nc2ccccc2NC(=O)c2ccco2)cc1OC,–,-0.664%
Cc1nn(-c2ccccc2)c(C)c1/C=N/NC(=O)CSc1nc2ccccc2c(=O)n1-c1ccccc1,16.4 µM (active),–
CCOC(=O)c1sc(NC(=O)c2sc(C)nc2C)nc1C,–,-2.43%
COc1cccc(OC)c1C(=O)NC(=S)NCc1ccco1,–,-1.27%
Cc1ccc(C2SCC(=O)N2c2ccccc2)cc1 (stereo not given),–,10.6%
O=C(/C=C/c1cccc([N+](=O)[O-])c1)OCC(=O)N1CCOCC1,–,-14.9%
CCC(C)N(c1ccc(/C=C/c2ccnc3ccccc23)cc1)C(C)CC (stereo not given),7.08 µM (active),–

SMILES,Potency,"activity change, negative = growth inhibition"
Nc1nc(SCc2ccc([N+](=O)[O-])cc2)c2ncn(C3OC(CO)C(O)C3O)c2n1 (stereo not given),–,-29.6%
COc1ccc(Nc2cc(=O)n(-c3ccccc3)c3c2c(=O)n(C)c(=O)n3C)cc1,–,16%
CCS(=O)(=O)N1Cc2ccccc2CC1C(=O)Nc1nc2ccc(F)cc2s1 (stereo not given),–,-0.226%
N#Cc1ccc(OCC(=O)Nc2nc(-c3ccccn3)cs2)cc1,1.64 µM (active),–
CN(CC(=O)Nc1c(Cl)cccc1Cl)C(=O)CC1OC(=O)c2ccccc21 (stereo not given),–,14.5%
O=C(c1ccc(F)cc1)N1CCC(n2nnc3ccccc32)CC1,–,1.92%
Cc1nn(CC(=O)Nc2ccc(F)cc2)c(=O)c2ccccc12,–,0.617%
C[C@@H]1CN([C@H](C)CO)C(=O)CCCn2nncc2CO[C@@H]1CN(C)C(=O)OCc1ccccc1,–,-6.45%
Cc1ccc(-n2c(Cc3cccs3)nnc2SCC(=O)OC(C)C)cc1,–,1.44%
O=C(CSc1ncnc2scc(-c3ccccc3)c12)NCc1ccc2c(c1)OCO2,–,-4.93%
O=C(c1ccco1)N1CCN(C(=O)c2cc(-c3ccccc3F)no2)CC1,–,-22.9%
CC(C)c1ccc(S(=O)(=O)N2CCN(C(=O)c3ccc(N4CCCC4)c([N+](=O)[O-])c3)CC2)cc1,16.4 µM (active),–
Cc1cc2c(cc1C)[n+](C)cn2CC(O)COCC1CC=CCC1 (stereo not given),8.2 µM (active),–
O=C(CCNS(=O)(=O)c1ccccc1C(F)(F)F)Nc1ccncc1,–,-23.4%
CC(Cc1cccs1)N(Cc1ccc(Cl)cc1)C(=O)c1ccncc1 (stereo not given),–,-18.9%
C=CCn1c(COc2cccc3cccnc23)nnc1SCC(=O)OC,–,-14.3%
COc1ccc(C2OC(=O)CC2C(=O)NC(C)C)cc1 (stereo not given),–,-2.88%
Nc1ncnc2c1ncn2[C@@H]1O[C@H](CNS(=O)(=O)c2ccc(-c3ccno3)s2)[C@@H](O)[C@H]1O,–,-29.6%
CCOC(=O)C1CCN(CC(=O)Nc2ccc(OC)c(S(=O)(=O)N3CCCCC3)c2)CC1,–,-23.6%
Cc1cc(C)nc(S/C=C/C(=O)c2ccccc2)n1,2.06 µM (active),–
CN(C)S(=O)(=O)c1ccc(NC(=O)COC(=O)c2n[nH]c3ccccc23)cc1,14.6 µM (active),–

# From PubChem BioAssay AID686979 (National Center for Advancing Translational Sciences (NCATS), 2013)
